The values below come from paper PMC11062922 (Nature Chemical Biology, 2023).

Read-outs that look alike come from different tables or passages of the source.

Holding throughout (set-up): species or system human, MV4-11 + K-562 + COLO205 + SK-N-BE2 + OVCAR-8
The subject of one assay is CAMK4. Conditions: read-out: apparent Kd, n = 1.
In the next assay the test system is DCTPP1. Conditions: read-out: apparent Kd, n = 1.
The subject of the next assay is CSNK1G3. The conditions noted are these: read-out: apparent Kd, compound concentrations: 100 nM and 1000 nM (sheet 'Samples'), n = 1.
The next assay relates to MST1R. The conditions noted are these: read-out: apparent Kd, n = 1.
Another assay concerns COX5A. The conditions noted are these: read-out: apparent Kd, n = 1.
Another assay relates to LIMK1. The conditions noted are these: read-out: apparent Kd, n = 1.
For another assay, the system named is NEK3. Conditions: read-out: apparent Kd, n = 1.
The next assay deals with TBK1. The conditions noted are these: read-out: apparent Kd; compound concentrations:100 nM and 1000 nM (sheet 'Samples'); n = 1.
A further assay relates to DDR2. Conditions: read-out: apparent Kd; compound concentrations: 100 nM and 1000 nM (sheet 'Samples'), CATDS: 5.5525356317498699E-2; n = 1.
The test system of the next assay is PRKX;PRKY. The conditions noted are these: read-out: apparent Kd, n = 1.
For the next assay, the system named is ACAD8. The conditions noted are these: read-out: apparent Kd, n = 1.
The test system of another assay is TAOK3. The conditions noted are these: read-out: apparent Kd, n = 1.
In a further assay the test system is CAMK2D. The conditions noted are these: read-out: apparent Kd; compound concentrations: 100 nM and 1000 nM (sheet 'Samples'), CATDS: 2.4491980048065101E-2; n = 1.
The subject of a further assay is MAP2K6. The conditions noted are these: read-out: apparent Kd, n = 1.
The next assay deals with VDAC3. Conditions: read-out: apparent Kd, n = 1.
In another assay the test system is BMPR2. The conditions noted are these: read-out: apparent Kd, compound concentrations: 100 nM and 1000 nM (sheet 'Samples'), n = 1.
The next assay has as its system SIK3. Conditions: read-out: apparent Kd, n = 1.
The next assay has as its system ERN1. Conditions: read-out: apparent Kd, n = 1.
The next assay has as its system MET. The conditions noted are these: read-out: apparent Kd; compound concentrations:100 nM and 1000 nM (sheet 'Samples'); n = 1.
The mark [1] stands for this setting: compound concentrations:100 nM and 1000 nM (sheet 'Samples').

As to `O=C(O)C(F)(F)F.O=c1[nH]ccc2nc(N[C@@H]3CCNC3)nc(Nc3cc(Cl)cc(Cl)c3)c12` [GSK2188764A], in the assay on CAMK4 (setting [1]), the potency estimated from few doses is 977 nM.

For the compound `Cc1cccc(Nc2nc(N[C@H]3CCNC3)ncc2C(N)=O)c1.Cl` [GSK2197149A], in the assay with DCTPP1 (setting [1]), the potency estimated from few doses was 1150 nM.

Turning to `CCn1c(-c2cccnc2O)nc2cnccc21` [SB-736715], the potency estimated from few doses in the assay with CSNK1G3 (CATDS: 1.22763705207965E-2) was 2060 nM; in the assay on MST1R (compound concentrations: 100 nM and 1000 nM (sheet 'Samples'), CATDS: 1.2580908946689701E-2), 1930 nM.

Take `Cc1cc(-c2ccnc(Nc3cccc(C#N)c3)n2)cc(C)c1O` [GSK1440913A]: the potency estimated from few doses in the assay on COX5A (compound concentrations: 100 nM and 1000 nM (sheet 'Samples'), CATDS: 8.0504484678198804E-2) is 1300 nM.

Take `CC(C)Oc1ccc2c(-c3ccnc(Nc4ccc(N5CCN(C)CC5)cc4)n3)cnn2n1` [GW696155X]: the potency estimated from few doses in the assay on LIMK1 (setting [1]) was 576 nM; with NEK3 (setting [1]), 421 nM; in the assay on TBK1, 621 nM.

Turning to `c1cnn2ncc(-c3ccnc(Nc4ccc5c(c4)OCCO5)n3)c2c1` [GW806290X], in the assay with NEK3 (compound concentrations: 100 nM and 1000 nM (sheet 'Samples'), CATDS: 2.00420212482838E-2), the potency estimated from few doses is 2000 nM.

`CN(c1ccc(NC(=O)NCCN2CCOCC2)cc1)c1ccnc(Nc2ccc(CS(C)(=O)=O)cc2)n1.Cl` [GW830365A]: the potency estimated from few doses in the assay with DDR2 was 940 nM.

As to `CN(C)CC(O)COc1ccc(Nc2nccc(-c3cnn4nc(N5CCOCC5)ccc34)n2)cc1` (centres unmarked) [GW767488X], the potency estimated from few doses in the assay on NEK3 (setting [1]) was 467 nM.

`COc1cc(Nc2nccc(N3CCC(NC(=O)c4cccc(NC(C)=O)c4)C3)n2)cc(OC)c1OC` (centres unmarked) [GSK1379754A]: the potency estimated from few doses in the assay with LIMK1 (compound concentrations: 100 nM and 1000 nM (sheet 'Samples'), CATDS: 8.2781561075995602E-2) is 1830 nM.

For the compound `CC(C)Nc1cc(-c2ccc3c(N)n[nH]c3c2)nc(N)n1` [GSK2221681A], in the assay on PRKX;PRKY (setting [1]), the potency estimated from few doses is 1270 nM.

Consider `NC(=O)c1cc(-c2ccccc2)cc2c(C3CCNCC3)c[nH]c12` [GSK301362A], for which the potency estimated from few doses with ACAD8 (setting [1]) was 1750 nM; with TAOK3 (setting [1]) it was 1570 nM.

Take `COc1cc[nH]c1/C=C1\C(=O)Nc2ccc(F)c(C#CC3(O)CCNCC3)c21.Cl` [RO0282986-001]: the potency estimated from few doses is 142 nM in the assay with CAMK2D; 1500 nM with MAP2K6 (compound concentrations: 100 nM and 1000 nM (sheet 'Samples'), CATDS: 9.6893915598830205E-3).

Consider `FC(F)(F)c1ccc(-c2ncn(CCCN3CCOCC3)c2-c2ccncc2)cc1` [SB-217780], for which, in the assay with ACAD8 (compound concentrations: 100 nM and 1000 nM (sheet 'Samples'), CATDS: 0.18065047008749499), the potency estimated from few doses is 2210 nM.

For `O=C1N=C(NCc2cccs2)O/C1=C\c1ccc2ncccc2c1` [RO4624208-000], the potency estimated from few doses in the assay on DCTPP1 (compound concentrations: 100 nM and 1000 nM (sheet 'Samples'), CATDS: 5.0969349281877803E-2) is 1270 nM.

Consider `COC(=O)c1cccc(NC(=O)NC2CCN(c3ccnc(Nc4cc(OC)c(OC)c(OC)c4)n3)C2)c1` (centres unmarked) [GSK1379767A], for which, in the assay with VDAC3 (compound concentrations: 100 nM and 1000 nM (sheet 'Samples'), CATDS: 0.107496122866376), the potency estimated from few doses is 1480 nM.

With `Cc1ccccc1C1=C(c2cn(C)c3ccccc23)C(=O)NC1=O` [RO0317612-000], the potency estimated from few doses with COX5A (compound concentrations: 100 nM and 1000 nM (sheet 'Samples'), CATDS: 0.16821535460753201) was 767 nM.

Take `O=C(O)C(F)(F)F.O=C(O)C(F)(F)F.O=c1[nH]ccc2nc(N[C@@H]3CCCNC3)nc(Nc3ccc(S(=O)(=O)N4CCOCC4)cc3)c12.O=c1[nH]ccc2nc(N[C@@H]3CCCNC3)nc(Nc3ccc(S(=O)(=O)N4CCOCC4)cc3)c12` [GSK2177277A]: the potency estimated from few doses with BMPR2 (CATDS: 8.2432165271610295E-3) was 514 nM; in the assay on CAMK4 (compound concentrations: 100 nM and 1000 nM (sheet 'Samples'), CATDS: 6.74489650552607E-3), 1190 nM; in the assay with COX5A (compound concentrations: 100 nM and 1000 nM (sheet 'Samples'), CATDS: 6.6138643227552996E-3) it was 1310 nM; with CSNK1G3 (CATDS: 7.8894585802162295E-3), 605 nM; in the assay with MST1R (compound concentrations: 100 nM and 1000 nM (sheet 'Samples'), CATDS: 6.3226356559210701E-3), 1690 nM; with SIK3 (compound concentrations: 100 nM and 1000 nM (sheet 'Samples'), CATDS: 6.8651363479693096E-3), 1090 nM. Besides, the potency estimated from few doses in the assay on TAOK3 (compound concentrations: 100 nM and 1000 nM (sheet 'Samples'), CATDS: 6.2703295867196796E-3) was 1770 nM.

`CN(C)C(=O)/C(C#N)=C/c1ccc(-c2nc3cnc4[nH]ccc4c3n2C2CCCCC2)o1` [FM-381]: the potency estimated from few doses in the assay with COX5A (setting [1]) was 756 nM.

For the compound `COc1cccc(C2=C(c3c(C)n(C)c4ccccc34)C(=O)NC2=O)c1` [RO3300167-000], in the assay with ERN1 (compound concentrations: 100 nM and 1000 nM (sheet 'Samples'), CATDS: 7.9309280446682603E-2), the potency estimated from few doses was 1540 nM.

Turning to `O=C(Nc1n[nH]c2nc(-c3ccccc3O)ccc12)C1CC1` [SB-711880], the potency estimated from few doses in the assay with ERN1 (setting [1]) is 1700 nM; in the assay on MAP2K6 (setting [1]) it was 1810 nM.

Consider `CC(C)N1CC(=O)N(C)c2cnc(Nc3cccc(S(=O)(=O)CCN4CCOCC4)c3)nc21` [BI00009348], for which the potency estimated from few doses in the assay on BMPR2 (CATDS: 7.5564324360796103E-2) is 646 nM.

Regarding `Cc1occc1-c1nc(N)c(OC[C@@H](N)Cc2c[nH]c3ccccc23)cc1-c1cc2c(C)n[nH]c2cn1` [GSK1660450B], the potency estimated from few doses with COX5A (setting [1]) is 824 nM; in the assay with SIK3 (setting [1]) it was 154 nM; in the assay on TAOK3 (setting [1]) it was 76 nM; with VDAC3 (setting [1]), 102 nM.

With `O=C1N=C(NCCc2ccccc2Cl)S/C1=C\c1ccc2ncccc2c1` [RO4498484-000], the potency estimated from few doses in the assay on PRKX;PRKY (compound concentrations: 100 nM and 1000 nM (sheet 'Samples'), CATDS: 5.9384973682941697E-2) was 1830 nM.

As for `Nc1nc(-c2ccc3c(N)n[nH]c3c2)cc(N2CCCC(NC(=O)c3ccccc3)C2)n1` (centres unmarked) [GSK2286775B], the potency estimated from few doses in the assay with CAMK4 (setting [1]) is 1090 nM; in the assay with MET it was 2250 nM; in the assay with MST1R (setting [1]) it was 2250 nM; in the assay on TBK1, 342 nM.

Take `CCC(CC)(CC)n1cnc2c(N)ncnc21` [SKF-97620]: the potency estimated from few doses in the assay with CSNK1G3 (CATDS: 2.4754449130961701E-2) was 1820 nM.

For the compound `Cl.Cn1c(=O)c(Cc2ccccc2F)cc2cnc(NC3CCOCC3)nc21` [RO3305377-001], the potency estimated from few doses with CAMK4 (compound concentrations: 100 nM and 1000 nM (sheet 'Samples'), CATDS: 1.6194401739627301E-2) is 2150 nM.
